B1: GCACTCCA (ssRNA)
RNA 1: GAGUUCUACAGUCCGACGAUCCCAACGCACUCCACACCUGGAAUUCUCGGGUGCCAA
RNA 2: UGGAGUGUGACAAUGGUGUUUG
DNA 1: GATCGTCGGACTGTAGAACTC
DNA 2: TTGGCACCCGAGAATTCCA
modifications: constant regions annealed to DNA blockers; guide miR-122 5' phosphate
B2: GCATTTCA (ssRNA)
RNA 1: B1 RNA 1 with C30U, C32U
RNA 2: UGGAGUGUGACAAUGGUGUUUG
DNA 1: GATCGTCGGACTGTAGAACTC
DNA 2: TTGGCACCCGAGAATTCCA
modifications: constant regions annealed to DNA blockers; guide miR-122 5' phosphate
B3: ACGTCTCA (ssRNA)
RNA 1: B1 RNA 1 with G27A, A29G, C30U, U31C, C32U
RNA 2: UGGAGUGUGACAAUGGUGUUUG
DNA 1: GATCGTCGGACTGTAGAACTC
DNA 2: TTGGCACCCGAGAATTCCA
modifications: constant regions annealed to DNA blockers; guide miR-122 5' phosphate
B4: ATGTCTCA (ssRNA)
RNA 1: B1 RNA 1 with G27A, C28U, A29G, C30U, U31C, C32U
RNA 2: UGGAGUGUGACAAUGGUGUUUG
DNA 1: GATCGTCGGACTGTAGAACTC
DNA 2: TTGGCACCCGAGAATTCCA
modifications: constant regions annealed to DNA blockers; guide miR-122 5' phosphate
B5: ACACTTTA (ssRNA)
RNA 1: B1 RNA 1 with G27A, C32U, C33U
RNA 2: UGGAGUGUGACAAUGGUGUUUG
DNA 1: GATCGTCGGACTGTAGAACTC
DNA 2: TTGGCACCCGAGAATTCCA
modifications: constant regions annealed to DNA blockers; guide miR-122 5' phosphate
B6: ACATCCCA (ssRNA)
RNA 1: B1 RNA 1 with G27A, C30U, U31C
RNA 2: UGGAGUGUGACAAUGGUGUUUG
DNA 1: GATCGTCGGACTGTAGAACTC
DNA 2: TTGGCACCCGAGAATTCCA
modifications: constant regions annealed to DNA blockers; guide miR-122 5' phosphate
B7: GCACCTCA (ssRNA)
RNA 1: B1 RNA 1 with U31C, C32U
RNA 2: UGGAGUGUGACAAUGGUGUUUG
DNA 1: GATCGTCGGACTGTAGAACTC
DNA 2: TTGGCACCCGAGAATTCCA
modifications: constant regions annealed to DNA blockers; guide miR-122 5' phosphate
B8: ATGCTCCG (ssRNA)
RNA 1: B1 RNA 1 with G27A, C28U, A29G, A34G
RNA 2: UGGAGUGUGACAAUGGUGUUUG
DNA 1: GATCGTCGGACTGTAGAACTC
DNA 2: TTGGCACCCGAGAATTCCA
modifications: constant regions annealed to DNA blockers; guide miR-122 5' phosphate
B9: ATATCTCA (ssRNA)
RNA 1: B1 RNA 1 with G27A, C28U, C30U, U31C, C32U
RNA 2: UGGAGUGUGACAAUGGUGUUUG
DNA 1: GATCGTCGGACTGTAGAACTC
DNA 2: TTGGCACCCGAGAATTCCA
modifications: constant regions annealed to DNA blockers; guide miR-122 5' phosphate
B10: ACATTTCA (ssRNA)
RNA 1: B1 RNA 1 with G27A, C30U, C32U
RNA 2: UGGAGUGUGACAAUGGUGUUUG
DNA 1: GATCGTCGGACTGTAGAACTC
DNA 2: TTGGCACCCGAGAATTCCA
modifications: constant regions annealed to DNA blockers; guide miR-122 5' phosphate

Where a chain is given by its changes, count along the chain named.

AGO2 A367P, sequence (Q9UKV8 whole entry A367P/S387D/S824A/S828D/S831D/S834A): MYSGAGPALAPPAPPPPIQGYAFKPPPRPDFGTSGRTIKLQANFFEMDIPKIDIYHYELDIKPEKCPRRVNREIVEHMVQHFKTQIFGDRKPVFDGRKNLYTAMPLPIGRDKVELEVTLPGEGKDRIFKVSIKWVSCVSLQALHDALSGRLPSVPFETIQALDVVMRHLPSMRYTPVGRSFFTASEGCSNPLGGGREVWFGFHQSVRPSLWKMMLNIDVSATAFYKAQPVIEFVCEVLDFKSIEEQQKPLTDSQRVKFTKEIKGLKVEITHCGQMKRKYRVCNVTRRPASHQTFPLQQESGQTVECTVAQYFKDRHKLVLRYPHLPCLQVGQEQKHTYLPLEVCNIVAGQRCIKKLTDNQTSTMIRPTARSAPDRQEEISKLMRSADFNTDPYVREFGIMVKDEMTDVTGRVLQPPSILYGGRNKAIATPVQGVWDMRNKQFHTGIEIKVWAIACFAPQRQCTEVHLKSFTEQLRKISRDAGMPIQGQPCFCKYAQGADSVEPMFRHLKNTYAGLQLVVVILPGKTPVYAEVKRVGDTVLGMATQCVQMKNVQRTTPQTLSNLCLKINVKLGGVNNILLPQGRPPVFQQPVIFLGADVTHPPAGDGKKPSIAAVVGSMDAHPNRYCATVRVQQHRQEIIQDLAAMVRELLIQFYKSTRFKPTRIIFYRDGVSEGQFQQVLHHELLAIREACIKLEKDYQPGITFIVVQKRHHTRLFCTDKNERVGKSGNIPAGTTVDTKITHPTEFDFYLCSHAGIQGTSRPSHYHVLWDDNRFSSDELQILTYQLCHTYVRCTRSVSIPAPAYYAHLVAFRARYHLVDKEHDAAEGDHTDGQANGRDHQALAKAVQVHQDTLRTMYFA
AGO2 F182del, sequence (Q9UKV8 other isoform, or with tags, fused parts or gaps S387D;S824A;S828D;S831D;S834A;del182-182): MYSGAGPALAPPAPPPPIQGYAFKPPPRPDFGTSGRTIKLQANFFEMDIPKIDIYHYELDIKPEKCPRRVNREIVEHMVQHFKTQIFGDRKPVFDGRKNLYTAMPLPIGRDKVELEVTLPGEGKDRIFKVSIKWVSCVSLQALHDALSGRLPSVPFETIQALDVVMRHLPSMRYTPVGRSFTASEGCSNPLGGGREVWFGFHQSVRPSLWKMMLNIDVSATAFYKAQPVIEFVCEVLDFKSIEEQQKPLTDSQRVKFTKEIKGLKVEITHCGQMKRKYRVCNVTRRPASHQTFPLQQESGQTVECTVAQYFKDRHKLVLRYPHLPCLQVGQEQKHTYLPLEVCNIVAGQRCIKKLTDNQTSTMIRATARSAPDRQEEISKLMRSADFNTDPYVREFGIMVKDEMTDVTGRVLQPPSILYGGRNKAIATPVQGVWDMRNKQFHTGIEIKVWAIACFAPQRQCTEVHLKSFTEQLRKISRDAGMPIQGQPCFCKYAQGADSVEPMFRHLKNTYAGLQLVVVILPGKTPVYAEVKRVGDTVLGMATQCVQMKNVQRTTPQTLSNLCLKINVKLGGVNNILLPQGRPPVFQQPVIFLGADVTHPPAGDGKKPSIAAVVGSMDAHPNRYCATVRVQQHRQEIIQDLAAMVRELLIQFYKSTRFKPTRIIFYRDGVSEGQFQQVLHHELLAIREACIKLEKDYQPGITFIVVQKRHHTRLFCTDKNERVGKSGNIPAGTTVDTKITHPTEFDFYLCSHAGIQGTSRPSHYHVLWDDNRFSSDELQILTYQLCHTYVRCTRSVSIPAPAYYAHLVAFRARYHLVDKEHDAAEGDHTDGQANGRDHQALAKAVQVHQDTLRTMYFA
AGO2 WT (phosphosite mutant background), sequence (Q9UKV8 whole entry S387D/S824A/S828D/S831D/S834A): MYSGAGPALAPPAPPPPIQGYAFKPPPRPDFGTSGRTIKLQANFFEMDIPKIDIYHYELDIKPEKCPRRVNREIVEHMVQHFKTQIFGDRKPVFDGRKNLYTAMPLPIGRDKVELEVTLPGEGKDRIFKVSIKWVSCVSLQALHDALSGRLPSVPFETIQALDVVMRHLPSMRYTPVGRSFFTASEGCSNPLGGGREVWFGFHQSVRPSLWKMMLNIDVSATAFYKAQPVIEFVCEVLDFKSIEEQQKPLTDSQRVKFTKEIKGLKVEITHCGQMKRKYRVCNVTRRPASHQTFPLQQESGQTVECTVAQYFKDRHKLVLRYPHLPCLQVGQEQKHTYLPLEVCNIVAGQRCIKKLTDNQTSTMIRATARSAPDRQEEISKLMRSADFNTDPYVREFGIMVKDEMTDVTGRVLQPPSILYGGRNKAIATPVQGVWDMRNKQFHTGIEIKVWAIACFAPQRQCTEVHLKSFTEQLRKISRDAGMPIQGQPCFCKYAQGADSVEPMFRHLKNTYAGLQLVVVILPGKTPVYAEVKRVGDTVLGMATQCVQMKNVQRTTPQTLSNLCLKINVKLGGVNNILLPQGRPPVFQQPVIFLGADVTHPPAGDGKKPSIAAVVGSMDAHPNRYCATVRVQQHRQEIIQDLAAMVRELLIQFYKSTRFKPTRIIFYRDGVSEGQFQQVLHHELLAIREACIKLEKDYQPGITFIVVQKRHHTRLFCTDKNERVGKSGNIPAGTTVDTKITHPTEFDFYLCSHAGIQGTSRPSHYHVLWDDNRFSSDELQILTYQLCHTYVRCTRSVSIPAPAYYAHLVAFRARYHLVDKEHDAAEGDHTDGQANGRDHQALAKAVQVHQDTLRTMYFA
AGO2 L192P, sequence (Q9UKV8 whole entry L192P/S387D/S824A/S828D/S831D/S834A): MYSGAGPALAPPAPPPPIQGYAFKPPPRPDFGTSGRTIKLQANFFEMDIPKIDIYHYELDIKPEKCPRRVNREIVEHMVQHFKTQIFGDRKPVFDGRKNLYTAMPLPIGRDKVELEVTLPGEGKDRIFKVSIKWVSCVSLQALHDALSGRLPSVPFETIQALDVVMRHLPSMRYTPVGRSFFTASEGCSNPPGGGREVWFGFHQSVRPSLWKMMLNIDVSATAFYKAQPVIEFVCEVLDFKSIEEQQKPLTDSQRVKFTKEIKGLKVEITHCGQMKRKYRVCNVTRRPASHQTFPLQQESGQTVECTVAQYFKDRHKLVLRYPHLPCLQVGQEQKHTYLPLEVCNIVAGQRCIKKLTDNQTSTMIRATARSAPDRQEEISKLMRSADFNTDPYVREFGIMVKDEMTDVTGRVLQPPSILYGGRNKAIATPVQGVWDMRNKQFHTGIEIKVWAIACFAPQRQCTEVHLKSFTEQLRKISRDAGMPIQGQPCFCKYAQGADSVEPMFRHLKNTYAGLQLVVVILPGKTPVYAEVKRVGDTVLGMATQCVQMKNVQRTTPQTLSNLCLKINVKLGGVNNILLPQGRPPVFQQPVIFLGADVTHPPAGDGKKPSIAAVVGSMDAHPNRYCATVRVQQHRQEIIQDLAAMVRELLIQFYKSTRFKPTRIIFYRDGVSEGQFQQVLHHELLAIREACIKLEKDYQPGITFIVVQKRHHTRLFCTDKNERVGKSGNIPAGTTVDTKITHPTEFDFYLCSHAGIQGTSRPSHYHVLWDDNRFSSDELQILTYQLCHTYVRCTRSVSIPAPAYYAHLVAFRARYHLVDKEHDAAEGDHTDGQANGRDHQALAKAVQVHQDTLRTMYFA

The target of one experiment is AGO2 WT (phosphosite mutant background) (Homo sapiens, UniProt Q9UKV8 1-859, S387D;S824A;S828D;S831D;S834A). The experiment is described as follows: RNA Bind-n-Seq (nitrocellulose filter binding and sequencing); miR-122 guide loaded in AGO2; 60 min incubation; 30 mM Tris pH 8.0, 100 mM potassium acetate, 2 mM magnesium acetate, 0.5 mM TCEP, 0.005% NP-40, 0.01 mg/ml yeast tRNA; 3 nM AGO2-miR-122, 100 nM RNA library; 60; high values mean tight binding. The settings on record: protein: recombinant; tags: His6 (N-terminal, pFastBac HTA). The method, boiled down:
(§1)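 Fold enrichment is each target's read fraction divided by its read fraction in the input library. Sf9 insect cells expressed His-tagged AGO2 from baculovirus; the protein was loaded with a synthetic guide RNA and purified by Ni-NTA and a biotinylated capture oligo. The bound RNA was extracted, reverse-transcribed, barcode-amplified and sequenced on Illumina.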
For the molecule B1, the binding signal was 117 fold enrichment over input.

As for B2, the binding signal is 0.165 fold enrichment over input.

Regarding B3, the binding signal was 0.177 fold enrichment over input.

In the case of B4, the binding signal is 0.232 fold enrichment over input.

B5: the binding signal is 0.133 fold enrichment over input.

Take B6: the binding signal is 0.154 fold enrichment over input.

Consider B7, for which the binding signal was 0.17 fold enrichment over input.

Take B8: the binding signal is 0.186 fold enrichment over input.

For B9, the binding signal was 0.165 fold enrichment over input.

On to B10, for which the binding signal is 0.235 fold enrichment over input.

For another experiment, the target named is AGO2 L192P (Homo sapiens, UniProt Q9UKV8 1-859, L192P;S387D;S824A;S828D;S831D;S834A). The experiment is described as above. Conditions: protein: recombinant; tags: His6 (N-terminal, pFastBac HTA). The method in brief:
as §1
B1: the binding signal was 45.2 fold enrichment over input.

For the molecule B2, the binding signal was 0.769 fold enrichment over input.

Turning to B3, the binding signal was 0.659 fold enrichment over input.

Take B4: the binding signal is 0.674 fold enrichment over input.

For the molecule B5, the binding signal was 0.539 fold enrichment over input.

With B6, the binding signal was 0.641 fold enrichment over input.

In the case of B7, the binding signal was 0.761 fold enrichment over input.

B8: the binding signal was 1.56 fold enrichment over input.

For the molecule B9, the binding signal is 0.635 fold enrichment over input.

Turning to B10, the binding signal is 1.13 fold enrichment over input.

A further experiment concerns the target AGO2 A367P (Homo sapiens, UniProt Q9UKV8 1-859, A367P;S387D;S824A;S828D;S831D;S834A). The description is as above. Conditions: protein: recombinant; tags: His6 (N-terminal, pFastBac HTA). The method in brief:
as §1
On to B1, for which the binding signal was 66.8 fold enrichment over input.

With B2, the binding signal was 0.434 fold enrichment over input.

In the case of B3, the binding signal was 0.413 fold enrichment over input.

In the case of B4, the binding signal was 0.501 fold enrichment over input.

In the case of B5, the binding signal is 0.229 fold enrichment over input.

Regarding B6, the binding signal is 0.325 fold enrichment over input.

For B7, the binding signal is 0.505 fold enrichment over input.

Take B8: the binding signal was 1.45 fold enrichment over input.

In the case of B9, the binding signal is 0.396 fold enrichment over input.

As for B10, the binding signal is 0.727 fold enrichment over input.

Another experiment deals with AGO2 T357M (Homo sapiens, UniProt Q9UKV8 1-859, T357M;S387D;S824A;S828D;S831D;S834A). Described as above. The settings on record: protein: recombinant; tags: His6 (N-terminal, pFastBac HTA). The method in brief: as §1
AGO2 T357M, sequence (Q9UKV8 whole entry T357M/S387D/S824A/S828D/S831D/S834A): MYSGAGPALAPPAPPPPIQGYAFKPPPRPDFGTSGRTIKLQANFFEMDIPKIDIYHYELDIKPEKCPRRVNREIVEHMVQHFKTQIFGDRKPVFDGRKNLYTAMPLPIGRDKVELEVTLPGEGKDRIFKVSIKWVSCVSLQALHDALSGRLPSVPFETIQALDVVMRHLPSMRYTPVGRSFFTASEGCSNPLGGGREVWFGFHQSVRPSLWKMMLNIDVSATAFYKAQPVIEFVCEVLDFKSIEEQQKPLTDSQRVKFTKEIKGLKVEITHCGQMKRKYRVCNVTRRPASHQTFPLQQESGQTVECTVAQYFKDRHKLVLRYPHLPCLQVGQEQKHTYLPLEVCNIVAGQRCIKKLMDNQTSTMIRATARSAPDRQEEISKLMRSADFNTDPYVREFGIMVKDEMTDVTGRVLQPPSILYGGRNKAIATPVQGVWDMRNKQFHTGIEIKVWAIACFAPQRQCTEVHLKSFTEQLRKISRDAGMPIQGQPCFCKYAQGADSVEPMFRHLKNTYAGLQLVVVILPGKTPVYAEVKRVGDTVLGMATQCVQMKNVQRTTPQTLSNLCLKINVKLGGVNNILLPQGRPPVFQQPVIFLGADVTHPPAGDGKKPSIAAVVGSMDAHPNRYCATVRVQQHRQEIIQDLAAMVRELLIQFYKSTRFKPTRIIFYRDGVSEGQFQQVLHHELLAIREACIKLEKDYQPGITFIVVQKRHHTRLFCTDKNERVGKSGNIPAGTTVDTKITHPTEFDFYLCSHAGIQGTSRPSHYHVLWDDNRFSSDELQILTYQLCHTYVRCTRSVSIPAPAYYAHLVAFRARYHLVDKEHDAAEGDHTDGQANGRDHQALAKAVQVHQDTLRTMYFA
Take B1: the binding signal is 44 fold enrichment over input.

As for B2, the binding signal is 0.679 fold enrichment over input.

B3: the binding signal is 0.689 fold enrichment over input.

Regarding B4, the binding signal was 0.678 fold enrichment over input.

With B5, the binding signal is 0.707 fold enrichment over input.

As to B6, the binding signal is 0.628 fold enrichment over input.

B7: the binding signal was 0.643 fold enrichment over input.

Consider B8, for which the binding signal is 0.527 fold enrichment over input.

Take B9: the binding signal is 0.657 fold enrichment over input.

For the molecule B10, the binding signal was 0.709 fold enrichment over input.

The next experiment concerns the target AGO2 F182del (Homo sapiens, UniProt Q9UKV8 1-859, S387D;S824A;S828D;S831D;S834A;del182-182). The experiment is described as above. The settings on record: protein: recombinant; tags: His6 (N-terminal, pFastBac HTA). The method in brief:
as §1
On to B1, for which the binding signal is 91.6 fold enrichment over input.

For the molecule B2, the binding signal was 1.83 fold enrichment over input.

Turning to B3, the binding signal is 1.38 fold enrichment over input.

Turning to B4, the binding signal is 1.79 fold enrichment over input.

Regarding B5, the binding signal is 0.311 fold enrichment over input.

B6: the binding signal was 1.11 fold enrichment over input.

For B7, the binding signal was 2.01 fold enrichment over input.

For B8, the binding signal was 1.55 fold enrichment over input.

Regarding B9, the binding signal was 1.42 fold enrichment over input.

Take B10: the binding signal is 4.77 fold enrichment over input.

(Values after article PMC12529666, “Dysregulation of AGO2-miRNA dynamics underlies the AGO2-associated Lessel–Kreienkamp syndrome”.)
